# A selection: hits, their analogues and other compounds. The true share with any hit is near 7%.
# rCAG RNA binder: r(CAG) repeat RNA binding; inhibition, % at 3 µM; TO-PRO-1 dye displacement fluorescence; AID 651821; 370,000 compounds, 1.3% hits;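 active = inhibition above the plate cutoff, the mean of all test compounds on that plate plus 3 SD, cut at about 35% in these data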;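 also: 0% = DMSO alone and 100% = 100 µM mitoxantrone as full dye displacement; higher means more dye released from RNA so lower well fluorescence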
# ADAM17 inh: ADAM17 inhibition, QFRET primary screen. AID 720648. inhibition, % at 6.95 µM. recombinant ADAM17, EDANS/DABCYL FRET peptide cleavage. 370,000 compounds, 0.83% hits. P78536;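 active = inhibition above the mean of compounds lying between control limits plus 3 SD, set per campaign, cut at about 8.5% in these data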;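 also: 0% = DMSO-only wells as the low control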
# ADAM10 inh: inhibits human ADAM10; AID 720582; O14672; inhibition, % at 7 µM; recombinant ADAM10, EDANS/DABCYL FRET peptide cleavage, 3 h; 370,000 compounds, 0.62% hits;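 active = inhibition above a per-campaign cutoff equal to the mean of compounds falling between control-based bounds plus 3 SD, cut at about 20% in these data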;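 also: 0% = DMSO wells while the 100% control is not disclosed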
# GRIN3A LBD mod: NR3A (human) ligand-binding domain modulation. NR3A LBD differential scanning fluorimetry, Tm shift; 0% = protein alone, 100% = glycine-bound protein. Tm shift relative to glycine control, % at 25 µM. 340,000 compounds, 2.5% hits. AID 1259313;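 active = melting temperature shift of at least 10% of the positive control shift, at one fixed dose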
# AHR activator: activates the human aryl hydrocarbon receptor | P35869 | AHR-responsive luciferase reporter cells, luminescence | activation, % at 5 µM | 320,000 compounds, 2.5% hits | AID 2796; in the data active = activation above about 47%;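 also: 0% = vehicle wells and 100% = reference agonist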
# Target sequence (P35869 whole entry, looked up): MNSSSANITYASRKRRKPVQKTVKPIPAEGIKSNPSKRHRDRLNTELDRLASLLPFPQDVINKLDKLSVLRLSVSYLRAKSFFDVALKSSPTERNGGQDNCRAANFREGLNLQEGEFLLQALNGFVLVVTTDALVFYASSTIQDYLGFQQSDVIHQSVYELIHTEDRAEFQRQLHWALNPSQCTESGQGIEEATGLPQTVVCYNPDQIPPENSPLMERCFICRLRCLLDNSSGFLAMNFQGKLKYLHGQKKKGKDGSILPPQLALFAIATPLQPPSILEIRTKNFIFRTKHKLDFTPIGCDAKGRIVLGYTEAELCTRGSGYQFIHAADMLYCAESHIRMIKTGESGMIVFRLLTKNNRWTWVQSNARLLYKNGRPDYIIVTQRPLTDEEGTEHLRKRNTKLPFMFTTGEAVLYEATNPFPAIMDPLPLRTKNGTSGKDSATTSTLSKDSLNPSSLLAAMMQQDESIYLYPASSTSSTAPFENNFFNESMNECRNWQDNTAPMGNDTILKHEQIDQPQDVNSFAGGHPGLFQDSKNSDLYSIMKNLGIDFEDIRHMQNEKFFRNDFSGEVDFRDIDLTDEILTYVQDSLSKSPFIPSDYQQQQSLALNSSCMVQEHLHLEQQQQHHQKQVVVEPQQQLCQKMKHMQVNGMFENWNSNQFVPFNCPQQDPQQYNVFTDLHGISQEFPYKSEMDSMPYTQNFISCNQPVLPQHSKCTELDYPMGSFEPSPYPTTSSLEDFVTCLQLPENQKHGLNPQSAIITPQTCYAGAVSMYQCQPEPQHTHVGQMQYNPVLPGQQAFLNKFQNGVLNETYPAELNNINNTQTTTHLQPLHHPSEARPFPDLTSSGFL
# proKLK7 act: activators of human kallikrein-7 zymogen. P49862. purified proKLK7, EDANS-DABCYL substrate fluorescence; 100% is mature enzyme control, 0% vehicle. activation, % at 7 µM. 370,000 compounds, 0.9% hits. AID 652039;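 active = activation above the mean of all tested compounds plus 3 SD, computed per campaign excluding outliers beyond control limits, cut at about 13% in these data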
# AHR act confirm: human AHR activation, confirmation; shares compounds with AHR activator; human cells, AHR-responsive luciferase reporter, luminescence; activation, % at 9 µM; 2,300 compounds, 87% hits; AID 2845; in the data active = activation above about 49%;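 also: HepG2 hepatoma cells carrying a DRE-driven firefly luciferase reporter; 0% = vehicle wells and 100% = reference agonist wells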
# PXR act counter: activates human PXR in AHR activator counter-screen; shares compounds with AHR activator; cell-based PXR reporter, luciferase luminescence; activation, % at 11.6 µM; 2,300 compounds, 88% hits; in the data active = activation above about 11%;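 also: human hepatoma DPX-2 cells expressing full-length human PXR; 0% = DMSO and 100% = reference agonist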
# * hit, by the source's call; i = inactive; . = not tested or not shown.
SMILES,rCAG RNA binder,ADAM17 inh,ADAM10 inh,GRIN3A LBD mod,AHR activator,proKLK7 act,AHR act confirm,PXR act counter
O=C(NNC(=S)Nc1cccc(Cl)c1)c1ccccc1OC(F)F,20,4,8,0,85*,0,126*,27*
CCN(CC)C(=O)CSc1nc(-c2cccs2)cc(-c2cccs2)c1C#N,5,-12,-38,-1,10,-1,.,.
CN(C(=O)c1ccccn1)c1nnc(-c2cnccn2)s1,-1,-3,-4,3,-3,9,.,.
COc1ccc(-c2[nH]c(-c3ccc(C)cc3)nc2SCC(=O)NCc2ccco2)cc1OC,4,-3,-2,-1,121*,1,85*,12*
C=CCN1C(=O)[C@@H](CC(=O)NCc2cccs2)[C@]2(C(=O)OCC)CCCCC/C=C/12,1,-1,-2,.,.,0,.,.
Cc1ccnc2ccc(-c3nc4ccccc4o3)cc12,2,-72,-222,1,87*,-6,183*,54*
CC(=O)c1cc(O)c2ccccc2c1O,33,-8,-14,0,90*,1,118*,9
N#Cc1nc(-c2ccc(F)cc2)oc1NCCCn1ccnc1,.,.,.,.,106*,.,97*,30*
COc1ccc(OC)c(C(=O)CSc2nnc(SCc3cccc4ccccc34)s2)c1,9,0,-2,.,.,-1,.,.
C=CCN1[C@@H](CC(C)C)COc2cccc(F)c2S1(=O)=O,0,-4,3,.,.,0,.,.
CC1(C(=O)Nc2cccnc2)Cc2c(-c3ccc4c(c3)OCO4)ccnc2O1 (stereo not given),-1,-25,-86,.,.,1,.,.
COc1ccc(/C=N/NC(=O)c2nnn(-c3nonc3N)c2-c2cccc(OC)c2)cc1,7,-4,7,4,2,-86,.,.
O=C(CCC1CCCC1)NCCS(=O)(=O)N1CCN(c2ccc(F)cc2)CC1,-4,-5,-7,2,7,0,.,.
O=C(CC1SC(=Nc2ccccc2)N(CCCO)C1=O)Nc1ccc(Cl)cc1 (stereo not given),.,.,.,-7,15,.,.,.
Cc1ccc(C(=O)N(c2ccccn2)C(C)c2ccco2)cc1 (stereo not given),0,-2,-2,2,0,0,.,.
O=c1[nH]c(SCc2ccccc2Cl)nc2c1cnn2-c1ccccc1,8,5,11,-11,117*,0,77*,105*
CN(C)Cc1c(-c2ccc(Cl)cc2)nc2ccc(Cl)cn12,-3,-1,-14,0,133*,0,109*,12*
CCCc1nc2oc3ccccc3c(=O)c2c(=O)n1-c1ccc(C)cc1,-2,-2,-9,-2,81*,0,76*,68*
CC(=O)Nc1c(C(=O)Nc2ccc3c(c2)OCO3)oc2ccccc12,0,-2,-3,0,113*,0,147*,35*
CN(C(=O)CNC(=O)c1ccccc1OCC(=O)Nc1ccc(Br)cc1)c1ccccc1,2,6,10,.,.,0,.,.
C=CCn1c(O)c(C2=c3ccccc3=NC2=O)sc1=Nc1ccc(O)cc1,32,2,1,-1,17,1,.,.
O=C(c1ccccc1)N1CCC(c2nc(-c3ccc(S(=O)(=O)N4CCOCC4)cc3)no2)CC1,-1,8,6,-1,0,1,.,.
COc1cc(NS(=O)(=O)c2ccc(NC(=S)NC(=O)/C=C/c3ccc(F)cc3)cc2)ncn1,3,-5,-6,-3,-2,0,.,.
Cc1cccc(C)c1OCCN1CCCC1,-1,0,-2,0,95*,0,3,11*
COc1ccc(/C(C)=N/Nc2ccc(C(=O)O)cc2)c(OC)c1,2,-5,-8,-3,-1,-1,.,.
SMILES,rCAG RNA binder,ADAM17 inh,ADAM10 inh,GRIN3A LBD mod,AHR activator,proKLK7 act,AHR act confirm,PXR act counter
CCCCCC(=O)Nc1cccc(C2=NOC3(C2)C[C@H](C(N)=O)N(C(=O)CCCCC)C3)c1 (stereo not given in full),-5,-1,5,2,-1,0,.,.
CCN1C(=O)C(O)(CC(=O)/C=C/C=C/c2ccccc2)c2ccccc21 (stereo not given),1,4,11,3,9,-1,.,.
Cc1cccc(C)c1OCCCn1ccnc1,4,6,2,3,136*,0,36,16*
CC(C)OC(=O)c1nnc(Cc2ccc(F)cc2)o1,0,-7,-11,-2,91*,0,30,9
Cc1c(C(=O)N2c3ccccc3CC2C)oc2ccccc12 (stereo not given),-1,0,8,4,85*,0,74*,28*
O=C(CN1C2=NCCN2c2ccccc21)C12CC3CC(CC(C3)C1)C2,8,-3,3,-1,82*,0,48*,58*
CC1=NN(c2ccccc2)C(=O)/C1=C\c1ccc(Br)s1,11,2,6,-3,23,0,.,.
CCCC[C@H](C(=O)N(CC)c1ccccc1)[C@@H](O)c1ccc(Cl)cc1,2,3,10,.,.,1,.,.
COCCNC(=O)C1(C)CCCN(Cc2cc(C(F)(F)F)ccc2Cl)C1 (stereo not given),-4,-6,-8,.,.,-1,.,.
CC(OP(=O)(O)C(NC(=O)[C@H](Cc1ccc(O)cc1)NC(=O)OC(C)(C)C)C(C)C)C(=O)O (stereo not given in full),.,-2,-2,.,.,.,.,.
CN1CCCCC(NC(=O)C23CC4CC(CC(C4)C2)C3)C1=O (stereo not given),-1,-5,-6,.,.,0,.,.
O=C1c2ccccc2-c2nc3ccccc3nc21,4,-4,1,0,115*,1,149*,.
CN1CCSc2ccc(C(=O)Nc3ccc(Cl)cc3)cc21,8,-28,-66,-4,215*,-8,135*,70*
COc1cc(/C=C(\C#N)C(=O)Nc2cccc(C(=O)O)c2)ccc1OCc1ccc(C)cc1,4,0,-2,-7,-2,0,.,.
Cc1nc(N)sc1C(=O)Nc1ccccc1,0,6,6,-44,105*,0,46,23*
CSc1sc(C(=O)NN)c2c1C(O)CCC2 (stereo not given),19,-6,-15,-1,80*,-5,11,4
COC(=O)c1ccc(S(=O)(=O)N2CCC(NC(=O)Cc3ccccc3)CC2)cc1,2,1,-1,.,.,0,.,.
O=C1c2ccccc2C(O)(c2ncc[nH]2)N1CCc1ccccc1 (stereo not given),-1,-4,1,0,98*,0,105*,24*
O=C(CNC(=O)c1ccc(Cl)cc1)NCCCn1ccnc1,0,-3,0,-1,4,0,.,.

# High-throughput results deposited in PubChem BioAssay by several laboratories.
